Inconclusive results are not listed. Where a structure was tested more than once in an assay, its records may differ in their call. Calls of active or inactive are those of the source. The calls were made as follows, unless noted: active = hit-call score of the fitted dose curve at least 0.9, where 1 is the maximum; inconclusive = response in the unintended direction; inactive = score below 0.9.
Experiments:
[1] = biological target: human Retinoic Acid Receptor beta (RARb), RARB (gene 5915) (UniProt P10826); test: ATG_RARb_TRANS: Attagene TRANS-FACTORIAL HepG2 Assay for human Retinoic Acid Receptor beta (AID 2283004)
Procedure, shortened: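 HepG2 cells transiently transfected with multiplexed GAL4-UAS reporter units expressing chimeric NR–Gal4 fusions; 24 h compound exposure. Reporter mRNA quantified by RT-PCR, 6-FAM labelling, HpaI digestion and capillary electrophoresis; gain-of-signal fitted against DMSO baseline.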

[2] = biological target: Retinoic acid receptor alpha (Homo sapiens) (UniProt P10276); test: ATG_RARa_TRANS: Attagene TRANS-FACTORIAL HepG2 Assay for human Retinoic Acid Receptor alpha (RARa) (AID 2283005)
Procedure, shortened: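 HepG2 cells transiently transfected with multiple reporter units expressing chimeric RARα-GAL4 fusion, with GAL4-UAS-driven reporters. After 24 h compound exposure, reporter mRNA induction quantified by RT-PCR and capillary electrophoresis with fluorescent labeling; gain-of-signal fitted relative to DMSO control.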

[3] = biological target: Peroxisome proliferator-activated receptor gamma (Homo sapiens) (UniProt P37231); test: ATG_PPARg_TRANS: Attagene TRANS-FACTORIAL HepG2 Assay for human Peroxisome Proliferator-activated Receptor-gamma (PPARg) (AID 2283007)
Procedure, shortened: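 Transient transfection of HepG2 with GAL4-UAS-driven reporter units; chemical dosing 24 h; total RNA → oligo(dT) RT → PCR with reporter primers → 6-FAM primer extension → HpaI digest 2 h 37 C → capillary electrophoresis. Positive direction vs DMSO.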

[4] = biological target: Nuclear receptor subfamily 1 group I member 2 (Homo sapiens) (UniProt O75469); test: ATG_PXR_TRANS: Attagene TRANS-FACTORIAL HepG2 Assay for human Pregnane X Receptor (PXR) (AID 2283008)
Procedure, shortened: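 Fluorescence intensity of FAM-labelled, HpaI-digested reporter amplicons, separated by capillary electrophoresis, quantifies induction. HepG2 cells with PXR-Gal4 trans-reporter system were exposed 24 h; DMSO defines baseline.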

[5] = biological target: human Retinoic Acid Receptor gamma (RARg), RARG (gene 5916) (UniProt P13631); test: ATG_RARg_TRANS: Attagene TRANS-FACTORIAL HepG2 Assay for human Retinoic Acid Receptor gamma (RARg) (AID 2283009)
Procedure, shortened: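 HepG2 cells transiently transfected with multiplexed reporter units expressing chimeric RARg-GAL4 and GAL4-UAS-driven reporters; 24 h compound exposure. Reporter mRNA quantified by RT-PCR with fluorescent labelling and capillary electrophoresis; gain-of-signal fitted relative to DMSO baseline.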

[6] = biological target: human RAR-related Orphan Receptor beta (RORb), RORB (gene 6096) (UniProt Q92753); test: ATG_RORb_TRANS: Attagene TRANS-FACTORIAL HepG2 Assay for human RAR-related Orphan Receptor beta (RORb) (AID 2283010)
Procedure, shortened: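 HepG2 cells were transiently transfected with multiplexed GAL4-UAS reporter units expressing chimeric nuclear receptor–GAL4 proteins, then dosed for 24 h. Reporter mRNA was quantified by RT-PCR with fluorescent labelling and capillary electrophoresis; gain of signal was fitted relative to DMSO.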

[7] = biological target: human RAR-related Orphan Receptor gamma (RORg), RORC (gene 6097) (UniProt P51449); test: ATG_RORg_TRANS: Attagene TRANS-FACTORIAL HepG2 Assay for human RAR-related Orphan Receptor gamma (RORg) (AID 2283011)
Procedure, shortened: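 Readout: reporter transcript induction (RT-PCR, fluorescent primer extension, capillary electrophoresis) after 24 h compound exposure of transiently transfected HepG2 cells carrying a RORg-Gal4 chimera and GAL4-UAS reporters; DMSO served as baseline, with increasing signal fitted.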

[8] = biological target: Retinoic acid receptor RXR-alpha (Homo sapiens) (UniProt P19793); test: ATG_RXRa_TRANS: Attagene TRANS-FACTORIAL HepG2 Assay for human Retinoid X Receptor alpha (RXRa) (AID 2283012)
Procedure, shortened: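 HepG2 cells transiently transfected with multiplexed GAL4-UAS reporter units and chimeric NR-GAL4 fusions, dosed 24 h. Reporter mRNA measured by RT-PCR, FAM labelling, HpaI digestion and capillary electrophoresis; gain-of-signal fitted relative to DMSO baseline.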

[9] = biological target: human Vitamin D Receptor (VDR), VDR (gene 7421) (UniProt P11473); test: ATG_VDR_TRANS: Attagene TRANS-FACTORIAL HepG2 Assay for human Vitamin D Receptor (VDR) (AID 2283022)
Procedure, shortened: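 HepG2 cells were transiently transfected with multiple GAL4-UAS reporter units, so signal reflects exogenous chimeric receptor-Gal4 activity. After 24 h compound exposure, reporter mRNA was measured by RT-PCR, fluorescent labelling and capillary electrophoresis, fitted for gain of signal versus DMSO.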

[10] = biological target: human Retinoid X Receptor beta (RXRb), RXRB (gene 6257) (UniProt P28702); test: ATG_RXRb_TRANS: Attagene TRANS-FACTORIAL HepG2 Assay for human Retinoid X Receptor beta (RXRb) (AID 2283013)
Procedure, shortened: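 HepG2 cells transiently transfected with multiplexed reporter units driven by GAL4-UAS and exogenous chimeric NR-Gal4 proteins; treated 24 h. Reporter mRNA measured by RT-PCR, 6-FAM labelling and capillary electrophoresis; gain-of-signal fitted versus DMSO baseline.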

[11] = biological target: human Thyroid Receptor alpha (THRa1), THRA (gene 7067) (UniProt P10827); test: ATG_THRa1_TRANS: Attagene TRANS-FACTORIAL HepG2 Assay for human Thyroid Receptor alpha (THRa1) (AID 2283014)
Procedure, shortened: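 HepG2 cells transiently transfected with multiplexed GAL4-UAS reporter units for exogenous chimeric THRa1-Gal4; reporter mRNA measured 24 h after dosing by RT-PCR, 6-FAM labelling, HpaI digestion and capillary electrophoresis. Gain-of-signal fitted versus DMSO baseline.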

[12] = read-out: Intercellular Adhesion Molecule 1 (ICAM1), ICAM1 (gene 3383); test: BSK_3C_ICAM1: BioMAP Diversity Plus: 3C Assay for Intercellular Adhesion Molecule 1 (ICAM1) Biomarker Activity (AID 2283003; active = hit-call score of the fitted dose curve at least 0.9, where 1 is the maximum; inactive = score below 0.9); settings: primary human endothelial cells (HUVEC); actives raise or lower the signal
Procedure, shortened: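 Primary human umbilical vein endothelial cells in the BioMAP 3C system were exposed to chemicals for 24 h, then ICAM-1 was quantified by ELISA. Activity was fitted bidirectionally against the DMSO negative control baseline.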

[13] = BSK_3C_Proliferation: Cell Proliferation Assessment in the BioMAP Diversity Plus: 3C Assay (AID 2283006; active = hit-call score of the fitted dose curve at least 0.9, where 1 is the maximum; inactive = score below 0.9;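 as to AC50: potency may reflect either rise or fall in cell number versus DMSO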); settings: primary human endothelial cells (HUVEC)
Procedure, shortened: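 Human umbilical vein endothelial cells were grown sub-confluent and exposed to chemical for 48 h, then fixed with 10% TCA and stained with 0.1% sulforhodamine B; absorbance at 560 nm gave relative cell number, fitted bidirectionally against DMSO baseline.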

[14] = read-out: E-selectin (Homo sapiens) (UniProt P16581); test: BSK_3C_Eselectin: BioMAP Diversity Plus: 3C Assay for Eselectin Biomarker Activity (AID 2283015; active = hit-call score of the fitted dose curve at least 0.9, where 1 is the maximum; inactive = score below 0.9); settings: primary human endothelial cells (HUVEC); actives raise or lower the signal
Procedure, shortened: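 Primary human umbilical vein endothelial cells (3C system) were dosed with chemical and cell-surface E-selectin measured by ELISA 24 h later. Bidirectional curve fitting used DMSO as negative control and baseline.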

[15] = read-out: Interleukin-1 alpha (IL1a), IL1A (gene 3552); test: BSK_BE3C_IL1a: BioMAP Diversity Plus: BE3C Assay for Interleukin-1 alpha (IL1a) Biomarker Activity (AID 2283016; active = hit-call score of the fitted dose curve at least 0.9, where 1 is the maximum; inactive = score below 0.9); settings: primary human bronchial epithelial cells; actives raise or lower the signal
Procedure, shortened: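 Human primary bronchial epithelial cells (BE3C system) were dosed with compound and IL-1a measured by ELISA 24 h later. Activity was fitted bidirectionally against DMSO baseline; cytotoxicity was tracked in parallel cultures by SRB total-protein staining.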

[16] = read-out: Monocyte Chemoattractant Protein-1 (MCP1), CCL2 (gene 6347); test: BSK_3C_MCP1: BioMAP Diversity Plus: 3C Assay for Monocyte Chemoattractant Protein-1 (MCP1) Biomarker Activity (AID 2283017; active = hit-call score of the fitted dose curve at least 0.9, where 1 is the maximum; inactive = score below 0.9); settings: primary human endothelial cells (HUVEC); actives raise or lower the signal
Procedure, shortened: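 Primary human umbilical vein endothelial cells (3C system) were exposed to test chemical for 24 h, after which MCP-1 was quantified by ELISA. Activity was fitted bidirectionally against DMSO as negative control and baseline.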

[17] = read-out: Monocyte Chemoattractant Protein-1 (MCP1), CCL2 (gene 6347); test: BSK_4H_MCP1: BioMAP Diversity Plus: 4H Assay for Monocyte Chemoattractant Protein-1 (MCP1) Biomarker Activity (AID 2283018; active = hit-call score of the fitted dose curve at least 0.9, where 1 is the maximum; inactive = score below 0.9); settings: primary human endothelial cells (HUVEC); actives raise or lower the signal
Procedure, shortened: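 Human umbilical vein endothelial cells (4H system) dosed with chemical; MCP-1 measured by ELISA 24 h after dosing. Bidirectional curve fitting against DMSO negative control as baseline; parallel SRB total-protein staining tracks overt cytotoxicity.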

[18] = read-out: Human Leukocyte Antigen - DR isotype (HLADR), HLA-DRA (gene 3122); test: BSK_3C_HLADR: BioMAP Diversity Plus: 3C Assay for Human Leukocyte Antigen - DR isotype (HLADR) Biomarker Activity (AID 2283019; active = hit-call score of the fitted dose curve at least 0.9, where 1 is the maximum; inactive = score below 0.9); settings: primary human endothelial cells (HUVEC); actives raise or lower the signal
Procedure, shortened: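 Primary human umbilical vein endothelial cells (3C system) were dosed with compound and cell-surface HLA-DR was quantified by ELISA at 24 h. Activity was fitted bidirectionally against DMSO as negative control and baseline.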

[19] = read-out: Interleukin-8 (IL8), CXCL8 (gene 3576); test: BSK_3C_IL8: BioMAP Diversity Plus: 3C Assay for Interleukin-8 (IL8) Biomarker Activity (AID 2283020; active = hit-call score of the fitted dose curve at least 0.9, where 1 is the maximum; inactive = score below 0.9); settings: primary human endothelial cells (HUVEC); actives raise or lower the signal
Procedure, shortened: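 Primary human umbilical vein endothelial cells (3C system) were exposed to test chemical for 24 h, then IL-8 was quantified by ELISA. Responses were fitted bidirectionally against DMSO vehicle as baseline.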

[20] = read-out: Monokine induced gamma interferon (MIG), CXCL9 (gene 4283); test: BSK_3C_MIG: BioMAP Diversity Plus: 3C Assay for Monokine induced gamma interferon (MIG) Biomarker Activity (AID 2283021; active = hit-call score of the fitted dose curve at least 0.9, where 1 is the maximum; inactive = score below 0.9;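 as to AC50: MIG protein level measured by immunoassay in the treated endothelial cultures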); settings: primary human endothelial cells (HUVEC); actives raise or lower the signal
Procedure, shortened: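 Primary human umbilical vein endothelial cells in the 3C system were exposed to chemical for 24 h, after which MIG was quantified by ELISA. Activity was fitted bidirectionally against DMSO as negative control and baseline.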

Measured: AC50

human Vitamin D Receptor (VDR), VDR (gene 7421), sequence (P11473 whole entry, looked up, the tested form may be a part): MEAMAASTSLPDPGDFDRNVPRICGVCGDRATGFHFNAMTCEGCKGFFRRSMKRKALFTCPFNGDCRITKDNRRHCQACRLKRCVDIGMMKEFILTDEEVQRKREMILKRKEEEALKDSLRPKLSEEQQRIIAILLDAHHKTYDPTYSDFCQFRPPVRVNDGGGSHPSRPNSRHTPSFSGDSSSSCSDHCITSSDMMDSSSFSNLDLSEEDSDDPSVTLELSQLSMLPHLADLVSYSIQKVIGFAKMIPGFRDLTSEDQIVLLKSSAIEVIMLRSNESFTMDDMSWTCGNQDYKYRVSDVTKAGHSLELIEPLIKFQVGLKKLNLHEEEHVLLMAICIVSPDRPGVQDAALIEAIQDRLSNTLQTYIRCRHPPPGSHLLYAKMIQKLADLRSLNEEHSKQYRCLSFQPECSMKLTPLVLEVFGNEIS
human RAR-related Orphan Receptor beta (RORb), RORB (gene 6096), sequence (Q92753 whole entry, looked up, the tested form may be a part): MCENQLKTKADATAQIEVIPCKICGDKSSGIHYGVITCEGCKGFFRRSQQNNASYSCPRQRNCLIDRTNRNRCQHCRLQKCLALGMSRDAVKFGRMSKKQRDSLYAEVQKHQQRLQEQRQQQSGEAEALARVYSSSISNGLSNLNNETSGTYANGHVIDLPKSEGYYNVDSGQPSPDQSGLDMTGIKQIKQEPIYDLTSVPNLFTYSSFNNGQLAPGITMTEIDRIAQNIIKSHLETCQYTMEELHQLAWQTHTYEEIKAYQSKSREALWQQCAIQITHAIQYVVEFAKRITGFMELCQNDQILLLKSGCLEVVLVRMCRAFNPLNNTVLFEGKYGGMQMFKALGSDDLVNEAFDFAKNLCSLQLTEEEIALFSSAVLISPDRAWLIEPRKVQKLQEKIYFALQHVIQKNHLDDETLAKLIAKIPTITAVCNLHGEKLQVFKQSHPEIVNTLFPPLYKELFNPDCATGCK
human Retinoic Acid Receptor beta (RARb), RARB (gene 5915), sequence (P10826 whole entry, looked up, the tested form may be a part): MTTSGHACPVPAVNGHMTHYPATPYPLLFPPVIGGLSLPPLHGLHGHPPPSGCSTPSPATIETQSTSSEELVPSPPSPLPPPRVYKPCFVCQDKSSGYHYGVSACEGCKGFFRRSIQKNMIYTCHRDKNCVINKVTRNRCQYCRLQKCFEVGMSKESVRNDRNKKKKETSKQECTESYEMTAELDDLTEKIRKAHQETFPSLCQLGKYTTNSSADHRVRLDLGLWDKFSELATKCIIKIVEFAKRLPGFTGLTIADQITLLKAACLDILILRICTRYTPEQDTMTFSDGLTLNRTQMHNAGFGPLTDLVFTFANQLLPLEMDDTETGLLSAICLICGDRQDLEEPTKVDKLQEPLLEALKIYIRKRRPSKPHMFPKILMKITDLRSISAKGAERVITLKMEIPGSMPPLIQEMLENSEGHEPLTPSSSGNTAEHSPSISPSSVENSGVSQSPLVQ
human Thyroid Receptor alpha (THRa1), THRA (gene 7067), sequence (P10827 whole entry, looked up, the tested form may be a part): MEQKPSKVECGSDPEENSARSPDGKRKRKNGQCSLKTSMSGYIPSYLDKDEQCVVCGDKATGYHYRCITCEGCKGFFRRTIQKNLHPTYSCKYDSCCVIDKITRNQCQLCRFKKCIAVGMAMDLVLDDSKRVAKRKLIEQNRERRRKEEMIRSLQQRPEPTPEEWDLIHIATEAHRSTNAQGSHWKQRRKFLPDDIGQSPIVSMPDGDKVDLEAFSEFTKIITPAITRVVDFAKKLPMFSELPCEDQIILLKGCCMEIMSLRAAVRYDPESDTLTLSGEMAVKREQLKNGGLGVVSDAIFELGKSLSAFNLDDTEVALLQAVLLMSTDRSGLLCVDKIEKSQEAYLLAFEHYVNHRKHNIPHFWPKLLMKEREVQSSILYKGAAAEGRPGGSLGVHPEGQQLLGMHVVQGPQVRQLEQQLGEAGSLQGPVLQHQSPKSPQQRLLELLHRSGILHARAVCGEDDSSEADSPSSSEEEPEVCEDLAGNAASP
human Retinoid X Receptor beta (RXRb), RXRB (gene 6257), sequence (P28702 whole entry, looked up, the tested form may be a part): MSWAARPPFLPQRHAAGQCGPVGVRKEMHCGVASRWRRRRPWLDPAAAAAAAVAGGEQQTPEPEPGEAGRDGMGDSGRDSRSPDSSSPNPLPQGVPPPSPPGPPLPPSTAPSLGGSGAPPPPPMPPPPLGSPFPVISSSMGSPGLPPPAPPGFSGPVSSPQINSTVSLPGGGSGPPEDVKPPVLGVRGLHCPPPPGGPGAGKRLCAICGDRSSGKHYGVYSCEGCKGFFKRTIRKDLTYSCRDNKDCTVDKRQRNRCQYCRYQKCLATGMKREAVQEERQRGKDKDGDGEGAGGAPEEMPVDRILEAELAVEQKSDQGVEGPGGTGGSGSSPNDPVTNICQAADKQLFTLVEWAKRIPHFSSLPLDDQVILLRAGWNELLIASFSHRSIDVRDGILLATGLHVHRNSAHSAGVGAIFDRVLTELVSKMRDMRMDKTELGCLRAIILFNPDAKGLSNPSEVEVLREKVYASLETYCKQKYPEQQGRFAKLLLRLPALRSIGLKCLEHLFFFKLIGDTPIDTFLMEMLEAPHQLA
E-selectin (Homo sapiens), sequence (P16581 whole entry, looked up): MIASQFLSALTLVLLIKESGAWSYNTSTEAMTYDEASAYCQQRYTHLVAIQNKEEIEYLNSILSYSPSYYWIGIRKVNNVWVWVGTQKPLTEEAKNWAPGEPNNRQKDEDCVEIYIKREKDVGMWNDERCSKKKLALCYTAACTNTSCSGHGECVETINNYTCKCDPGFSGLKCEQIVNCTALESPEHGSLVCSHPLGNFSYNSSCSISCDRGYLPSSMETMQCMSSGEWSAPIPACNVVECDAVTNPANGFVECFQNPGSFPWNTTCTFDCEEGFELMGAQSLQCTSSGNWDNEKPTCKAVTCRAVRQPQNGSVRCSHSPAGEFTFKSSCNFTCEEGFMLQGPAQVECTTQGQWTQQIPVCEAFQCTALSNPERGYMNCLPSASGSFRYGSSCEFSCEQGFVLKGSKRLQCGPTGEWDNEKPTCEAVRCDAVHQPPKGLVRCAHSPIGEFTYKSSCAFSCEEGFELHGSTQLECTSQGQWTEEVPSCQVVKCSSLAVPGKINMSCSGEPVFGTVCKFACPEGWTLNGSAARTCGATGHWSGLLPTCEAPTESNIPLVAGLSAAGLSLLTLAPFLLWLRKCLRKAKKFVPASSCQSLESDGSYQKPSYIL
Retinoic acid receptor alpha (Homo sapiens), sequence (P10276 whole entry, looked up, the tested form may be a part): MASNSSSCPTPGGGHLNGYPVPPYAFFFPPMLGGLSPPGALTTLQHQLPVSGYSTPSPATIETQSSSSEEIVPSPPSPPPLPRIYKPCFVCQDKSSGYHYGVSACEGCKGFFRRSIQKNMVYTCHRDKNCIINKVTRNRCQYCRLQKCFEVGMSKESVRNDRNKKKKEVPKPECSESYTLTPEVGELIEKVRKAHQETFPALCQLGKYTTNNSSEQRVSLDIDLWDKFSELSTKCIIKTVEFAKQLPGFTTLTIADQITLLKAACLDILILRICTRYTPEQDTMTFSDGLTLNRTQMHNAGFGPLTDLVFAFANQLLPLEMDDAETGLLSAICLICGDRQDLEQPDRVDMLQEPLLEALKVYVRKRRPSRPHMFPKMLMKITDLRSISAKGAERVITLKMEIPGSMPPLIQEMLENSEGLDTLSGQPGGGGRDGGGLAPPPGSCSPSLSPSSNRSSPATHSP
Retinoic acid receptor RXR-alpha (Homo sapiens), sequence (P19793 whole entry, looked up, the tested form may be a part): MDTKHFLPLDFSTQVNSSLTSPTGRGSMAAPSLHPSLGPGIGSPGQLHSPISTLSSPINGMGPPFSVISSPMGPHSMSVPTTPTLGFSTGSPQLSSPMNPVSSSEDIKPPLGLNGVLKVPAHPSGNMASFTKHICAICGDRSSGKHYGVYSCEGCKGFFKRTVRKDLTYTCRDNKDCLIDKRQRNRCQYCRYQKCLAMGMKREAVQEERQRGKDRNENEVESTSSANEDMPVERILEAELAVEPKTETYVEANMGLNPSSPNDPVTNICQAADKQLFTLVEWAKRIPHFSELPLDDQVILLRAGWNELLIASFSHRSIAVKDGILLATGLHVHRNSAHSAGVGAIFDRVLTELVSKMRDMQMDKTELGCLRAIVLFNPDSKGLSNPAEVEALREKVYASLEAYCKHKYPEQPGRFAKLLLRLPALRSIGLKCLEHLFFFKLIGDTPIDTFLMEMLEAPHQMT
Peroxisome proliferator-activated receptor gamma (Homo sapiens), sequence (P37231 whole entry, looked up, the tested form may be a part): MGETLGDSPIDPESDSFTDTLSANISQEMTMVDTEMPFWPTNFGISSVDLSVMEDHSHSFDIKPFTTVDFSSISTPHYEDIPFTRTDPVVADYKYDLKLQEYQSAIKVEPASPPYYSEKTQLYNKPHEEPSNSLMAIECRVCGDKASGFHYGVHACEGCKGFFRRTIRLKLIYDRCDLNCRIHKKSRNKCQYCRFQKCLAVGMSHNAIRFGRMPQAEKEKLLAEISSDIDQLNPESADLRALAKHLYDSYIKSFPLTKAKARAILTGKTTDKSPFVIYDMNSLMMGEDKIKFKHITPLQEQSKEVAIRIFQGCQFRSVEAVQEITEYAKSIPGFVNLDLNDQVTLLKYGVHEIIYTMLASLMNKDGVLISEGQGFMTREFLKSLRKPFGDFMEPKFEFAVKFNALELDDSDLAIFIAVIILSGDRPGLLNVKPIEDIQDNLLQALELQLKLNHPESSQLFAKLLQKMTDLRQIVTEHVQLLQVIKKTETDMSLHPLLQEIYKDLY
Nuclear receptor subfamily 1 group I member 2 (Homo sapiens), sequence (O75469 whole entry, looked up, the tested form may be a part): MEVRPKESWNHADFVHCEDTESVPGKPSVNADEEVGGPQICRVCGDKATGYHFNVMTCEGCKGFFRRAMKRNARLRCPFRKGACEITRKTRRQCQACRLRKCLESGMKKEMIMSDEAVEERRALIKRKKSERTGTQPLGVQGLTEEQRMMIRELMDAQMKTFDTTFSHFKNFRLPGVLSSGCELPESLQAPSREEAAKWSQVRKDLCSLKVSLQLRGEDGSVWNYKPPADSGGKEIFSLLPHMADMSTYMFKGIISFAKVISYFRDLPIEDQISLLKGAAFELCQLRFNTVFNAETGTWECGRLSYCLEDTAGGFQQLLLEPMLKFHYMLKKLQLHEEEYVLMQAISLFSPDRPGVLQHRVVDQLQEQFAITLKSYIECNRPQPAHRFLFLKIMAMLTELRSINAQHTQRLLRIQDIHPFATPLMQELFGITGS

c1ccc(CNc2ncnc3c2ncn3C2CCCCO2)cc1 (stereo unspecified)
inactive: [1] | [2] | [5] | [8] | [10] | [9]
active: [3] 70.6 µM | [4] 6.85 µM

Clc1ccc2c(Cl)ccnc2c1
inactive: [1] | [2] | [5] | [8] | [10] | [11]
active: [3] 16.9 µM | [4] 25.8 µM

CCN(CCC#N)c1ccccc1
active: [4] 38.1 µM
inactive: [1] | [2] | [3] | [5] | [6] | [8] | [9]

FC(F)(F)C1(F)C(F)(F)C(F)(F)C(F)(F)C1(F)F
inactive: [1] | [2] | [3] | [5] | [6] | [7] | [8] | [9]

CCCCCCCCCCCC(=O)O
inactive: [1] | [2] | [3] | [4] | [5] | [8] | [11]
active: [3] 52.9 µM

CCOC(OCC)C(=O)c1ccccc1
active: [4] 16.7 µM
inactive: [1] | [2] | [3] | [6] | [8] | [10] | [9]

CCCCCCCCCCCCOS(=O)(=O)O
inactive: [12] | [13] | [14] | [15] | [16] | [17] | [18] | [19] | [20]

C=COC(=O)C(C)(C)CCCCCC
inactive: [3] | [8] | [11]
active: [12] 30.7 µM | [13] 26.7 µM | [4] 36.5 µM | [14] 32.7 µM | [15] 34.9 µM | [16] 31.3 µM | [17] 20 µM | [18] 33.6 µM | [19] 30.2 µM | [20] 33.9 µM

COCN(COC)c1nc(N(COC)COC)nc(N(COC)COC)n1
not listed: [1] | [2] | [3] | [6] | [7] | [8] | [11]
inactive: all other assays above

O=C1c2ccccc2C(=O)c2c(O)c(O)cc(O)c21
inactive: [1] | [2] | [5] | [6] | [10] | [9]
active: [3] 31.9 µM | [4] 31.5 µM | [11] 21.4 µM
